Holding throughout (assay): PBM binding z-score (relative to random genomic background probes); higher = stronger binding; sequences stand for … in GC…GCGATTGACAGCGTAGAATGAAGG
In assay [1] the test system is FXR:RXRa (NR concentration 270 nM, RXRa partner concentration 90 nM). The procedure, abridged:
(§1)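 Ligand-free nuclear receptor dimers were bound for 1 h to custom Agilent 4×180K protein-binding microarrays. Detection used antibodies against each partner (one per run). Binding z-scores rest on regression-normalized fluorescence, with random background probes as the reference.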

In assay [2] the test system is LXRa:RXRa (NR concentration 270 nM, RXRa partner concentration 90 nM). The procedure, abridged: as §1
Assay [3] has as its system LXRa homodimer (NR concentration 270 nM). The procedure, abridged: as §1
For assay [4], the system named is LXRb:RXRa (NR concentration 270 nM, RXRa partner concentration 90 nM). The gist of the method: as §1
Assay [5] concerns LXRb homodimer (NR concentration 270 nM). The gist of the method:
as §1

Assay [6] relates to PPARa:RXRa (NR concentration 270 nM, RXRa partner concentration 90 nM). The gist of the method:
as §1

Assay [7] relates to PPARg:RXRa (NR concentration 180 nM, RXRa partner concentration 90 nM). The gist of the method: as §1
The test system of assay [8] is PPARg:RXRa 270nM:90nM, anti-RXR (NR concentration 270 nM, RXRa partner concentration 90 nM). The gist of the method: as §1
Assay [9] deals with PPARg:RXRa 30nM:10nM, anti-RXR (NR concentration 30 nM, RXRa partner concentration 10 nM). The gist of the method: as §1
The test system of assay [10] is PPARg:RXRa 90nM:30nM, anti-RXR (NR concentration 90 nM, RXRa partner concentration 30 nM). The gist of the method:
as §1

For assay [11], the system named is PPARg:RXRa DBDmut IVT, anti-RXR (DBD mutation: RXRa K156A/R161A, NR concentration 270 nM, RXRa partner concentration 90 nM). The gist of the method: as §1
Assay [12] relates to PPARg:RXRa IVT, anti-PPARg (NR concentration 270 nM, RXRa partner concentration 90 nM). The procedure, abridged:
as §1

Assay [13] relates to PPARg DBDmut:RXRa IVT, anti-PPARg (DBD mutation: PPARg1 K132A/R137A, NR concentration 270 nM, RXRa partner concentration 90 nM). The procedure, abridged:
as §1

Assay [14] concerns PPARg DBDmut IVT, anti-PPARg (DBD mutation: PPARg1 K132A/R137A, NR concentration 270 nM). The procedure, abridged:
as §1

Assay [15] has as its system PPARg homodimer (NR concentration 180 nM). The gist of the method: as §1
For assay [16], the system named is PXR:RXRa (NR concentration 270 nM, RXRa partner concentration 90 nM). The procedure, abridged: as §1
Assay [17] concerns PXR homodimer (NR concentration 270 nM). The procedure, abridged: as §1
The subject of assay [18] is RARa:RXR (NR concentration 270 nM, RXRa partner concentration 90 nM). The gist of the method:
as §1

The test system of assay [19] is RARa homodimer (NR concentration 270 nM). The procedure, abridged: as §1
Assay [20] has as its system RARb:RXRa (NR concentration 270 nM, RXRa partner concentration 90 nM). The gist of the method: as §1

For CCTAGCAGGCCAGGGTCTCTCAAGCATTTCGCTT, the PBM binding z-score in [1] was -0.78; in [2], -0.742; in [3] it was -0.767; in assay [4], -0.956; in assay [5] it was -1.15; in assay [6], -0.63. For the same sequence, the PBM binding z-score in assay [7] was -0.954; in [8], -0.991; in [9] it was -1.16; in assay [10] it was -1.4; in assay [11], -0.0358; in assay [12] it was -0.785. In addition, the PBM binding z-score in assay [13] was -1.73; in assay [14], -1.57; in [15] it was -0.714; in assay [16], -0.908; in assay [17], -0.933; in assay [18], -0.825. Besides, the PBM binding z-score was -1.17 in assay [19] and -0.0781 in assay [20].

For GCCACTGGGGCATCAGCAGGTTACCATAACTTAA, the PBM binding z-score is -0.242 in assay [1]; -0.416 in [2]; -0.158 in assay [3]; 0.103 in assay [4]; -1.12 in [5]; 1.28 in assay [6]. The PBM binding z-score is 1.72 in assay [7]; 1.82 in assay [8]; 0.184 in assay [9]; 0.914 in assay [10]; 4.53 in assay [11]; 4.92 in [12]. Also, the PBM binding z-score in assay [13] is -0.157; in assay [14], -0.59; in assay [15], 0.0359; in [16], -0.0612; in [17], -0.589; in assay [18] it was 0.475. Besides, the PBM binding z-score in [19] was -0.576; in assay [20] it was 0.955.

Take TAGCCTAGGTCATGCGGGGCAGTATAGTGTCGGC: the PBM binding z-score in [1] came to 3.99; in [2] it was 3.24; in [3], 0.431; in assay [4], 2.23; in assay [5], 0.295; in [6], 3.56. The PBM binding z-score in [7] turned out to be 2.18; in [8] it was 2.41; in [9], 0.0404; in assay [10], 1.28; in assay [11] it was 1.69; in assay [12], 3.02. Moreover, the PBM binding z-score in assay [13] was 0.874; in assay [14], -0.0244; in assay [15], 0.993; in assay [16], 2.16; in [17], -0.37; in assay [18] it was 2.61. For the same sequence, the values for the PBM binding z-score in assay [19] and in assay [20] were -0.595 and 3.75, respectively.

As to AGAACGAGGGCACGCTGCGTTGATAGCAGAGTAG, the PBM binding z-score in [1] is 0.623; in [2] it was 0.419; in assay [3], -0.7; in [4], -0.144; in assay [5], -0.905; in [6], 1.75. The PBM binding z-score stood at 1.89 in [7]; 1.74 in assay [8]; 0.373 in assay [9]; 1 in [10]; 4.17 in assay [11]; 3.95 in [12]. Further, the PBM binding z-score in [13] was 0.425; in assay [14], -0.427; in [15] it was 0.0277; in assay [16], 0.123; in assay [17] it was -0.527; in assay [18] it was 0.344. In addition, the values for the PBM binding z-score in [19] and in assay [20] were -0.962 and 2.52, respectively.

With TCAGACAGGTGGAGGTAACTCAGGTACGCAGTCG, the PBM binding z-score in [1] was 0.494; in assay [2] it was 1.77; in assay [3], -0.167; in assay [4], 0.998; in assay [5], 0.354; in assay [6], 0.55. Besides, the PBM binding z-score was 0.357 in assay [7]; 1.4 in [8]; 3.1 in assay [9]; 2.3 in assay [10]; 1.72 in assay [11]; -0.0459 in [12]. Moreover, the PBM binding z-score was 0.459 in assay [13]; -0.319 in assay [14]; 0.082 in assay [15]; 0.506 in assay [16]; 0.154 in [17]; 0.233 in assay [18]. The values for the PBM binding z-score in [19] and in assay [20] were 0.265 and 0.399, respectively.

Consider CGTCAAAGTTCAAGGTAGCGTAACAGAAAGCAGC, for which the PBM binding z-score in assay [1] came out at 5.54; in assay [2], 5.8; in assay [3] it was 2.95; in assay [4] it was 3.18; in assay [5], 0.738; in assay [6], 4.56. Moreover, the PBM binding z-score was found to be 3.8 in assay [7]; 5.04 in assay [8]; 2.26 in [9]; 3.89 in [10]; 0.367 in [11]; 1.36 in [12]. The PBM binding z-score is -0.0381 in [13]; 0.0782 in assay [14]; 3.03 in assay [15]; 3.84 in assay [16]; 2.73 in assay [17]; 3.35 in [18]. Besides, the PBM binding z-score is 0.828 in assay [19] and 5.01 in assay [20].

CCGAGGAGGTTATGGGGCATTCAGGCAACGGTGA: the PBM binding z-score in [1] is 1.52; in assay [2], 1.44; in assay [3], 0.15; in assay [4], 1.86; in assay [5] it was -0.173; in assay [6], 2.84. For the same sequence, the PBM binding z-score came to 1.66 in [7]; 2.11 in assay [8]; 0.0714 in assay [9]; 1.39 in assay [10]; 0.461 in assay [11]; 1.61 in assay [12]. Also, the PBM binding z-score in assay [13] is -0.326; in assay [14], -0.847; in [15], 1.13; in assay [16], 0.815; in assay [17] it was -0.214; in [18], 1.43. For the same sequence, the results for the PBM binding z-score in [19] and in [20] were -0.195 and 1.73, respectively.

Source of the values: the supplement of paper PMC6555819.
